Shiga toxin inh: inhibitors of Shiga toxin in Vero cells | Vero cells, Shiga toxin protein synthesis inhibition reporter | inhibition, % at 38.7 µM | hit rate 9.2% among 290,000 | AID 2315; in the data active = inhibition mostly above about 28%, no sharp cut-off; inactive = mostly below about 43%; also: 0% is about no effect
SARS PLpro yeast: blocks SARS-CoV papain-like protease in a yeast assay. S. cerevisiae expressing SARS-CoV PLpro, growth rescue. Potency, µM (series often up to 32.9 µM), inactives show at the top dose activity, positive = growth rescue, usual class: activators. hit rate 0.19% among 330,000. AID 485353; also: potency is read from the fitted curve at half-maximal effect; 0% is about no effect; nearly all actives have a fitted effect of over 55% in size
NS1 function inh: inhibitors of influenza NS1 protein function. Potency, µM (highest dose often 46.1 µM), inactives show top-dose activity, positive = more growth. hit rate 0.4% among 270,000. AID 2326; also: potency is read from the fitted curve at half-maximal effect; actives are rising curves; nearly all actives have a fitted effect of over 50% in size
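Recovery from NS1-induced slow growth read by OD600 in budding yeast switched to galactose assay medium (pH 6.0, -URA) at 1:100 dilution. Compound 23 nl per well; the matching strain lacking NS1 serves as control.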
CHX counter: affects cycloheximide protein synthesis inhibition readout, counter-screen; cell reporter, cycloheximide protein synthesis inhibition counterscreen; max response, %; hit rate 12% among 300,000; AID 2314; in the data active = max response mostly above about 13%, no sharp cut-off; inactive = mostly below about 14%; also: read at 38.3 µM for the half of the compounds with a filed dose; 0% is about no effect
Starred values were filed as active, the others as inactive; ? = inconclusive; / = not tested or not shown; + = active, no number. Only some compounds are listed: those with a hit (about 12% of all), similar ones and a draw of the others. Unless noted, calls follow the shape of the full dose curve.

SMILES	Shiga toxin inh	SARS PLpro yeast	NS1 function inh	CHX counter
CN(C)S(=O)(=O)c1cccc(NC(=S)NC(=O)c2ccco2)c1	/	-14%	/	/
COc1ccc(C(C(=O)NC(C)(C)C)N(CCc2ccccc2)C(=O)CCC(=O)Nc2cc(C)on2)cc1 (stereo not drawn)	31*	1%	14%	22*
Cc1ccc(NC(=O)c2cc(F)c(F)cc2Cl)nc1	49*	0%	-8%	58*
COC(=O)c1ccccc1NC(=O)CSc1nnc(-c2ccc(OC)cc2)n1C	12	26%	-6%	1
O=C(N/N=C/c1ccc(Br)o1)c1ccc2c(c1)OCCO2	101*	-38%	-40%	57*
Clc1ccccc1-c1csc(Nc2cccnc2)n1	53*	-3%	-6%	26*
C(=N\Nc1ncnc2nc[nH]c12)/c1cccs1	111*	-1%	/	41*
CCN1CCN(Cc2ccc(NC(=O)Nc3cccs3)cc2)CC1	40*	?	19%	41*
Cc1noc(C(=O)Nc2cc(Cl)ccc2O)c1Cl	32	-6%	-31%	18
Cc1ccc(NC(=O)CN2C(=O)NC(C)(c3ccc4c(c3)OCO4)C2=O)cc1 (stereo not drawn)	/	1%	/	/
O=C(Nc1nc(-c2cccs2)cs1)c1ccc(S(=O)(=O)N2CCCCC2)cc1	-9	-4%	-31%	3
Cc1ccc(OCc2ccc(C(=O)N3CCCC3)o2)cc1C	76*	-20%	-31%	34*
Cc1ccc(NC(=O)c2sc(Cl)nc2C)c(C)c1	1	-3%	-7%	12
COc1ccc(NCc2nnc(SCc3ccc(Cl)cc3)n2-c2ccccc2)cc1	-10	-43%	?	3
COc1ccc2nc(NC(=O)CSc3nnnn3C)sc2c1	46*	2%	3%	28*
Cc1ccc(C(=O)NCCN2CCOCC2)cc1	20	2%	17%	13*
CCOC(=O)COc1ccccc1C(=O)c1cnn(-c2ccccc2)c1	111*	0%	-33%	59*
CCn1c(-c2sc(-c3ccccc3)nc2C)n[nH]c1=S	-22	5%	-7%	-4
C/C(CC(=O)Nc1cccc(Cl)c1Cl)=N\NC(=O)c1ccccc1N	112*	-1%	1%	37*
CCOC(=O)/C(=N\Nc1cc(Cl)ccc1Cl)N1CCN(CC)CC1	-10	-12%	-17%	3
Oc1ccc(Br)cc1CNc1ccccn1	38	-2%	-5%	13*
CC(C)CN1C(=O)C(=O)N(CC(=O)Nc2cc(Cl)ccc2Oc2ccccc2)C1=O	19	-6%	?	8
CN(C(=O)CN1CCN(c2ccc([N+](=O)[O-])cn2)CC1)c1ccccc1	-6	1%	-2%	-4
Cc1ccc(C(=O)Nc2nc(C)c(C(=O)Nc3ccc4c(c3)CCC4)s2)cc1	48*	3%	13%	45*
CC(=O)NC(Cc1ccccc1)c1ccc2c(c1)OCCCO2 (stereo not drawn)	+	-3%	11%	11
SMILES	Shiga toxin inh	SARS PLpro yeast	NS1 function inh	CHX counter
Cc1cc(C)c(C#N)c(N2CCN(S(=O)(=O)Cc3ccccc3)CC2)n1	-8	-5%	3%	0
CCOCCOC(=O)c1cccc(NC(=O)OCC)c1	26	-3%	-5%	14
Cc1cc(N/N=C/c2ccccc2)nc(NCc2ccccc2)n1	14	-21%	-17%	24*
COc1cccc(C(=O)Nc2c[nH]c(=O)[nH]c2=O)c1	-1	-2%	2%	0
COc1ccccc1NC(=O)CSc1nnc(-c2ccc(C)cc2)o1	56	3%	-13%	41*
CCN1CCN(S(=O)(=O)c2ccc(Cl)c(C(=O)NCc3nc4ccccc4[nH]3)c2)CC1	/	-2%	/	/
Cc1ccc(NC(=O)c2ccc3nc[nH]c3c2)c(O)c1	74*	1%	/	33*
CC1CC(C)CN(CCCNC(=O)c2ccc(CS(=O)(=O)Cc3cccc(Cl)c3)o2)C1 (stereo not drawn)	31	-1%	2%	-1
COC(=O)c1ccc(/C=N/NC(=O)c2ccccc2Cl)cc1	47*	-18%	0%	42*
COc1ccc([C@@H]2[C@@H]3C(=O)N(C(C)(C)C)C(=O)[C@@H]3[C@]3(Cc4ccccc4)C(=O)N(c4ccc(Br)cc4)C(=O)N23)cc1	9	-4%	-10%	12*
O=S(=O)(Cc1noc(-c2ccccc2Cl)n1)c1ccccn1	72*	0%	3%	41*
O=C(CCc1nnc(Cc2cccc(C(F)(F)F)c2)o1)NCCc1ccccc1F	126*	?	-17%	29*
Cc1cc(C)n(CCNS(=O)(=O)c2ccccc2)n1	1	1%	-2%	-6
O=C(Nc1ccc(OC(F)(F)F)cc1)c1ccc2nc[nH]c2c1	/	1%	17%	33*
COCCn1c(C)cc(/C=C2/NC(=O)N(Cc3ccc(C)cc3)C2=O)c1C	48	-2%	7%	12
Cc1ccc(C(=O)Nc2ncc(Cc3ccc(SC(F)F)cc3)s2)cc1	25	18%	10%	-2
O=C(c1cccc(Br)c1)c1coc2ccc(O)cc12	/	-2%	/	/
Cc1ccn(CCC(=O)N2CCCC(CCC(=O)N3CCN(c4ccccn4)CC3)C2)n1 (stereo not drawn)	-3	1%	-1%	3
O=C(Nc1cccc(O)c1)c1ccccc1	38*	-3%	-4%	20*
Cc1ccc(NC(=O)c2nc[nH]c2C(=O)NCCCNC(=O)c2[nH]cnc2C(=O)Nc2ccc(C)cc2)cc1	/	4%	/	/
Cc1ccc(N=c2c([N+](=O)[O-])nn(-c3ccc4c(c3)OCCO4)n2O)c(Cl)c1	89*	1%	/	35*
CCCn1c(N)c(C(=O)CSc2nc(C)cs2)c(=O)n(C)c1=O	9	-3%	0%	23*
COc1ccc(-c2nnc(-c3ccccc3)o2)cc1OC	53*	-11%	-37%	51*
CNC(=S)N/N=C/c1cccc(OCc2ccccc2F)c1	52*	25%	18%	27*
O=C(Nc1ccc(C(=O)NC2CCCCC2)cc1)c1cncc(Br)c1	-13	0%	3%	0
SMILES	Shiga toxin inh	SARS PLpro yeast	NS1 function inh	CHX counter
COc1ccc(-c2nnn(CC(=O)N3CCOCC3)n2)cc1	-7	4%	8%	-2
O=C(CCc1nnc(C2CCCCC2)o1)NCc1cccc(-n2cccn2)c1	-4	0%	-4%	10
COCCC(=O)N1CCCC(C(=O)c2ccc(C(F)(F)F)cc2)C1 (stereo not drawn)	7	-1%	10%	-1
COC(=O)N/N=C(\C)c1ccc(C)c([N+](=O)[O-])c1	17*	-10%	4%	19*
CC(N=c1ccccn1C(=O)Nc1ccc(Cl)cc1)c1ccco1 (stereo not drawn)	65*	3%	1%	49*
CC(=O)Nc1ccc(C(=O)CN2C(=O)NC3(CCOc4ccccc43)C2=O)c(F)c1 (stereo not drawn)	/	-1%	/	/
CC1(C)NC(=O)N(CC(O)CN(c2ccccc2)S(=O)(=O)c2ccccc2[N+](=O)[O-])C1=O (stereo not drawn)	-15	-3%	0%	-2
N#Cc1cc2c(nc1SCC1COc3ccccc3O1)CCC2 (stereo not drawn)	58*	2%	0%	35*
Cc1ccc(NC(=O)C2CCN(S(=O)(=O)c3c(C)noc3/C=C/c3ccco3)CC2)nc1	-7	-5%	17%	1
Cc1c(NP(=O)(c2ccc(Br)cc2)c2ccc(Br)cc2)c(=O)n(-c2ccccc2)n1C	4	-1%	/	2
O=C(Nc1nc(-c2ccccc2)ns1)c1cccs1	68*	-36%	-87%	28*
CS(=O)(=O)N1N=C(c2ccc(Br)cc2)CC1c1cccs1 (stereo not drawn)	48*	3%	5%	32*
CC(C)(C)n1ncc2c(=O)n(Cc3cccc(Cn4cnc5c(cnn5C(C)(C)C)c4=O)c3F)cnc21	/	-6%	/	/
N#Cc1c(NC(=O)c2cnccn2)sc2c1CCCC2	75*	-44%	9%	66*
COc1ccc(NCc2cc3cc(OC)ccc3[nH]c2=O)cc1	-8	-5%	-14%	-3
O=C(/C=C/c1ccccc1F)c1cccc([N+](=O)[O-])c1	+	-6%	-49%	21

High-throughput results deposited in PubChem by National Center for Advancing Translational Sciences (NCATS).
